{"source": "PubChem BioAssay (NCI)", "note": "Compounds without any hit were thinned out: in the full panel of roughly 83,000, 20% have a hit.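 Negative percent growth values reflect cell death: -40 means 40% of the cells present at the start died, and -100 means all died.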 A number with no mark means an inactive call. The source made the active and inactive calls."}
{"system": "SNB-19 CNS", "assay": "NCI-60 one-dose screen, 48 h (100 = growth as untreated, 0 = no growth, -100 = all killed)", "conditions": "10 µM unless noted", "method": "Growth inhibition of the SNB-19 human tumor cell line is measured as a screen for anti-cancer activity. Cells are grown in 96 well plates and exposed to the test compound for 48 hours. Compounds are tested at a single concentration, which is 10^-5 M for most compounds. The reported endpoint is percent growth (GI% or GIPRCNT), where numbers from 0 - 100% represent growth inhibition, and numbers from -100% - 0 represent cell death. For example, a value of 40 represents 60% growth inhibition. A value of 0 means no net growth occurred over the course of the experiment. A value of -40 indicates 40% of cells at the beginning of the experiment died by the end of the experiment. A value of -100 means all cells are dead at the end of the experiment.\nNCI-60 Human Tumor Cell Lines Screen was performed using the standard one-dose NCI protocol, which is described in more detail at https://dtp.cancer.gov/discovery_development/nci-60/default.htm.\nCompounds with GIPRCNT values below 10 were considered active. Activity score was based on GIPRCNT using the following formula: […]\nScore is 0 for GIPRCNT values of 100 or above, 50 for GIPRCNT values of 0, and 100 for GIPRCNT values of -100."}
{"smiles": "O=c1[nH]c2cc(Cl)ccc2n1C1CCN(CCCC(c2ccc(F)cc2)c2ccc(F)cc2)CC1", "growth": "73.8%"}
{"smiles": "CCC(CO)NC1CCCCC1", "note": "(stereo not given)", "growth": "88.3%"}
{"smiles": "C=CC(O)CN1CC1CC", "note": "(stereo not given)", "growth": "97.8%"}
{"smiles": "Cc1cc(NC(=O)CCc2ccc(N3C(N)=NC(N)=NC3(C)C)cc2)ccc1S(=O)(=O)F", "growth": "45%"}
{"smiles": "CC1CC=CCC12C(=O)NC(=S)NC2=O", "note": "(stereo not given)", "growth": "109%"}
{"smiles": "S=P(Nc1ccccc1)(Nc1ccccc1)c1ccccc1", "growth": "85.3%"}
{"smiles": "O=C(N/N=C/c1ccc([N+](=O)[O-])o1)c1cc([N+](=O)[O-])cc([N+](=O)[O-])c1O", "growth": "100%"}
{"smiles": "OC1CCCCC1N1CCC(c2ccccc2)CC1", "note": "(stereo not given)", "growth": "117%"}
{"smiles": "CCN(CC)CCOc1c(C(C)C)cccc1C(C)C", "growth": "106%"}
{"smiles": "CN(C)P1(N(C)C)=NP(N(C)C)(N(C)C)=NP(N(C)C)(N(C)C)=N1", "growth": "103%"}
{"smiles": "Fc1ccc(C2=NN(c3ccccc3)C(c3sc(N(CCCl)CCCl)nc3Cl)C2)cc1", "note": "(stereo not given)", "growth": "95.6%"}
{"smiles": "[N-]=[N+]=NC(C(=O)O)c1ccccc1", "note": "(stereo not given)", "growth": "100%"}
{"smiles": "CC(C)(C)NCC(O)c1ccccc1Cl", "note": "(stereo not given)", "growth": "27.8%"}
{"smiles": "CCOc1ccc(C(O)CN(C)Cc2ccccc2)cc1Cl", "note": "(stereo not given)", "growth": "100%"}
{"smiles": "COc1cccc2c1C(=O)c1c(O)c3c(c(O)c1C2=O)CC(O)(/C(C)=N/NC(=O)CCC(=O)N/N=C(\\C)C1(O)Cc2c(O)c4c(c(O)c2C(OC2CC(N)C(O)C(C)O2)C1)C(=O)c1c(OC)cccc1C4=O)CC3OC1CC(N)C(O)C(C)O1", "note": "(stereo not given)", "growth": "-20.9% [5 µM] (active)"}
{"smiles": "O=C(C(=O)N1CCCC1)c1cn(CCCCCn2cc(C(=O)C(=O)N3CCCC3)c3ccccc32)c2ccccc12", "growth": "93.5%"}
{"smiles": "O=[As]c1ccc(C(=O)c2ccc(Oc3ccccc3)cc2)cc1", "note": "(stereo not given)", "growth": "-97.4% (active)"}
{"smiles": "NC(Cc1ccc(O)cc1)C(=O)N/N=C/c1ccc(N(CCCl)CCCl)cc1", "note": "(stereo not given)", "growth": "92.5%"}
{"smiles": "COc1cc(C2(C#N)CCN(C)CC2)cc(OC)c1OC", "growth": "102%"}
{"smiles": "CC1(C)CC(=O)CC(C)(C)N1N=O", "growth": "107%"}
{"smiles": "Cc1cc(C)nc(C)c1.[Cl][Hg][Cl]", "growth": "104%"}
{"smiles": "OC1(c2ccc(Cl)cc2Cl)c2ccccc2C2=NCCN21", "note": "(stereo not given)", "growth": "101%"}
{"smiles": "CO[C@@H]([CH2][Hg][S]C#N)[C@@H]([CH2][Hg][S]C#N)OC", "growth": "100%"}
{"smiles": "CC1(C)N=C(N)N=C(N)N1c1ccc(OCCCCNC(=O)c2ccc(S(=O)(=O)F)cc2)c(Cl)c1", "growth": "103%"}
{"smiles": "O=C1NC(=O)C(O)(C2(O)C(=O)NC(=O)NC2=O)C(=O)N1", "growth": "96.1%"}
{"smiles": "C[C@]12CC[C@H](OC3OC(O)C(O)C(O)C3O)C=C1CCC1C2CC[C@]2(C)[C@@H](c3ccc(=O)oc3)CC[C@]12O", "note": "(stereo not given in full)", "growth": "-98.8% (active)"}
{"smiles": "Nc1nc(N)c(-c2ccc(Cl)c(Cl)c2)c(/C=C/c2ccc(S(=O)(=O)F)cc2)n1", "growth": "102%"}
{"smiles": "COc1cc(CNCCc2ccc(Cl)cc2)cc(OC)c1O", "growth": "75.6%"}
{"smiles": "Nc1cccc2c1Oc1ccccc1O2", "growth": "114%"}
{"smiles": "CC(=O)O[C@H]1C[C@H](O[C@H]2[C@@H](O)C[C@H](O[C@H]3[C@@H](O)C[C@H](O[C@H]4CC[C@@]5(C)C(CCC6C5C[C@@H](O)[C@]5(C)[C@@H](C7=CC(=O)OC7)CC[C@]65O)C4)O[C@@H]3C)O[C@@H]2C)O[C@H](C)[C@H]1O[C@@H]1O[C@H](CO)[C@@H](O)[C@H](O)[C@H]1O", "note": "(stereo not given in full)", "growth": "-100% (active)"}
{"smiles": "CCOP(=O)(OCC)Oc1ccc(Sc2ccc(OP(=O)(OCC)OCC)cc2)cc1", "growth": "100%"}
{"smiles": "Cn1cnnc1[S-].[Au+].c1ccc([PH+](c2ccccc2)c2ccccc2)cc1", "growth": "11.4%"}
{"smiles": "COC[CH2][Hg][C]#[C][Hg][CH2]COC", "growth": "108%"}
{"smiles": "COc1ccc(OC)c(/C=C(/C)[N+](=O)[O-])c1", "growth": "97.6%"}
{"smiles": "CC1(C)N=C(N)N=C(N)N1c1ccc(CNC(=O)Nc2ccc(S(=O)(=O)F)c(Cl)c2)c(Cl)c1", "growth": "56%"}
{"smiles": "CC(=O)C1CCC2C3CC=C4CC(OC(=O)Cc5ccc(N(CCCl)CCCl)cc5)CCC4(C)C3CCC12C", "note": "(stereo not given)", "growth": "93.4%"}
{"smiles": "ClCCN(CCCl)c1ccc(C=NCCc2c[nH]c3ccccc23)cc1", "growth": "89.8%"}
{"smiles": "CC(C)CCC[C@@H](C)[C@H]1CC[C@H]2[C@@H]3CC=C4C[C@@H](OC(=O)Cc5ccc(N(CCCl)CCCl)cc5)CC[C@]4(C)[C@H]3CC[C@]12C", "growth": "107%"}
{"smiles": "CCCC(C)(C)c1ccc2c(c1)OC(C)(C)[C@@H]1CC=C(C)C[C@@H]21", "growth": "103%"}
{"smiles": "O=C(NCCNC(=O)c1ccc([As](O)O)cc1)c1ccc([As](O)O)cc1", "growth": "106%"}
